Source: PubChem (National Center for Advancing Translational Sciences (NCATS))
This is a sample that favours compounds with a hit; in the whole collection about 18% have one here.
HepG2 viability – kills HepG2 cells in TGF-b inhibitor counter-screen; HepG2 CAGA-GFP viability, ATP luminescence, 18 h; Potency, µM (doses to about 46.1 µM), inactives show at the top dose activity change, negative = cytotoxicity, usual class: cytotoxic; 410,000 compounds, 0.76% hits; AID 588856; also: potency is read from the fitted curve at half-maximal effect
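CellTiter-Glo luminescence gave cytotoxicity after 18 hours at 37 degrees C. The cells were HepG2 CAGA-GFP in 1% FBS DMEM, stimulated with 500 pg/mL TGF-beta after compound addition. %Activity was normalised to no-cell wells (complete cell-killing) and DMSO (no toxicity), and curves were fitted and classified.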
TDP1 inh – blocks human tyrosyl-DNA phosphodiesterase 1; AID 485290; Q9NUW8; recombinant TDP1, AlphaScreen DNA substrate cleavage; 350,000 compounds, 0.28% hits; Potency, µM (series often up to 130 µM), inactives show at the highest dose activity change, negative = inhibition, hits mostly inhibitors; also: potency is read from the fitted curve at half-maximal effect; % is scaled to controls: 0 for no effect and ±100 for the full control effect; nearly all actives have a fitted effect of over 40% in size
Target sequence (Q9NUW8 whole entry, looked up): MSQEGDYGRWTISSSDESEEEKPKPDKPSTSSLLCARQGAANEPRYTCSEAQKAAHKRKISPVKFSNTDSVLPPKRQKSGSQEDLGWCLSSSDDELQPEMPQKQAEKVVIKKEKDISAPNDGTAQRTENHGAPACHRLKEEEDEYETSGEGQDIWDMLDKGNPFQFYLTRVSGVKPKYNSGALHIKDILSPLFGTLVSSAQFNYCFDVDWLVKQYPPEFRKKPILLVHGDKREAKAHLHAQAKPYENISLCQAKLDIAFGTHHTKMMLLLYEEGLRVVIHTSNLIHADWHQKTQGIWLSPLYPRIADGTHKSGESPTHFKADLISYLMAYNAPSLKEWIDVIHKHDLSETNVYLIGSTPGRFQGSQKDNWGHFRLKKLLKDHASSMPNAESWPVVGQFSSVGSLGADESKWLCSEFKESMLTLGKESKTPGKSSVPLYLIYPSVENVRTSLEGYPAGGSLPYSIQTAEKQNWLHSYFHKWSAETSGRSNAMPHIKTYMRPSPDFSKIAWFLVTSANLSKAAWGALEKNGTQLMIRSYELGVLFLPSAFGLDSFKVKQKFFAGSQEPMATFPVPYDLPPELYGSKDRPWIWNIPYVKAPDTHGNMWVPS
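Signal: AlphaScreen proximity between streptavidin donor and anti-FITC acceptor beads on intact substrate. Reaction: Tdp1 1 nM, substrate 15 nM final, 5 min RT after 15 min compound preincubation.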
DT40 TDP1 no CPT – qHTS for Inhibitors of human tyrosyl-DNA phosphodiesterase 1 (TDP1): qHTS in cells in absence of CPT | 420,000 compounds, 15% hits | AID 686978, 2013 | DT40 Tdp1-/- hTDP1 cells, no CPT, ATP luminescence, 48 h | Potency, µM (top dose mostly 46.2 µM), for the others: top-dose activity change, negative = growth inhibition, most hits filed as inhibitors; also: potency is read from the fitted curve at half-maximal effect; % is scaled to controls: 0 for no effect and ±100 for the full control effect; nearly all actives have a fitted effect of over 55% in size
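Compound effects on proliferation are scored in DT40 Tdp1-/-;hTDP1 cells in the absence of CPT. ATP levels (CellTiter-Glo luminescence) are recorded after a ≥48 hr, 37 °C incubation.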
TDP1 cell CPT – growth inhibition of DT40 Tdp1-/-;hTDP1 cells with camptothecin (screen for TDP1 inhibitors); chicken DT40 Tdp1-/-;hTDP1 cells + 20 nM CPT, ATP luminescence, 48 h; Potency, µM (series often up to 46.2 µM), inactives show at the top dose activity change, negative = growth inhibition, usual class: inhibitors; 420,000 compounds, 12% hits; also: potency is read from the fitted curve at half-maximal effect; % is scaled to controls: 0 for no effect and ±100 for the full control effect; nearly all actives have a fitted effect of over 55% in size
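Cell growth measured by CellTiter-Glo luminescence after a minimum 48 h, 37 C compound exposure with 20 nM CPT in Tdp1-knockout DT40 cells stably expressing hTDP1, seeded 400/well; qHTS titration format.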
IL-1B inflam inh – inhibitors of inflammasome signaling (IL-1 beta secretion) | THP-1 LPS/ATP IL-1B secretion, AlphaLISA, 16 h; stronger effect = lower value | activity change, % at 57.5 µM | 360,000 compounds, 4.7% hits; in the data active = activity change below about -50%; inconclusive = mostly about -30% to -49%; also: % is scaled to controls: 0 for no effect and ±100 for the full control effect
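THP-1 cells pretreated 1 hr with compounds (up to 57.5 uM final), then stimulated with LPS (250 ng/mL final) plus ATP (1.25 mM final); secreted IL-1B measured by AlphaLISA after 16 hr, decreased signal indicating inhibition.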
TGFb inhibitor – inhibitors of TGF-b signaling; 410,000 compounds, 1.2% hits; Potency, µM (doses to about 46.1 µM), for inactives: at the top dose activity, negative = inhibition, usual class: inhibitors; HepG2 CAGA-GFP TGF-b/SMAD3 reporter, GFP fluorescence, 18 h; TGF-beta stimulated, 500 pg/mL final; also: potency is read from the fitted curve at half-maximal effect; % is scaled to controls: 0 for no effect and ±100 for the full control effect; nearly all actives have a fitted effect of over 65% in size
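Per well, imaged GFP fluorescence of HEPG2 CAGA-GFP cells gives the signal; cells get compound, then TGF-beta (500 pg/mL final), 18 h at 37 degrees C; %Activity versus -TGF-beta and +DMSO controls.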
* = called active by the depositor; ? = inconclusive; . = no result shown; ! = not active in a repeat; [ ] = another dose, or the depositor's remark. Unless noted, calls follow the shape of the dose curve; as a rule, active = well fitted curve in the direction sought with a large enough effect; inconclusive = small, poorly fitted or top-dose-only effect, or another doubt; inactive = no such curve, though single readings can be large; an effect the other way counts as inactive or inconclusive.

SMILES | HepG2 viability | TDP1 inh | DT40 TDP1 no CPT | TDP1 cell CPT | IL-1B inflam inh | TGFb inhibitor
C[n+]1c(/C=C/c2ccc(O)cc2)ccc2ccccc21 | -72.8% | . | 18.4µM* | ? | ? | -24.9%
O=C(CS(=O)(=O)Cc1ccccc1)NCCc1ccc(F)cc1 | -16.1% | 3.4% | 17.9% | 1.0% | -20.1 | 0.0%
O=C(COC(=O)CNC(=O)c1cccs1)Nc1ccc(C(F)(F)F)cc1[N+](=O)[O-] | 1.4% | 2.4% | -22.6% | -0.4% | 52.0 | 1.8%
CCCCOC(=O)c1ccc(NC(=O)CN2C(=O)NC3(CCCCCC3)C2=O)cc1 | -34.0% | 2.8% | 8.2µM* | 10.3µM* | ? | ?
COc1cc(C2C3=C(COC3=O)Oc3cc4c(cc32)OCO4)cc(OC)c1O (configuration not stated) | -1.7% | . | 0.651µM* | 0.146µM* | 14.7 | ?
O=C(Nc1cccc(-c2nc3ncccc3o2)c1)c1sc2ccccc2c1Cl | -37.0% | 4.0% | ? | 10µM* | 5.5 | 22.3%
O=C1NC(Cc2ccc(O)cc2)c2nc3cc(F)ccc3c(=O)n2-c2cc(Cl)ccc21 (configuration not stated) | . | 1.0% | . | . | . | .
Cc1nc2c(OCc3ccc(C(F)(F)F)cc3)cccn2c1N(C)CC1CC1 | 10µM* | . | 23.1µM* | ? | -19.1 | 11.2µM*
CN(Cc1ccccc1)C(=O)c1ncn2c1c(=O)[nH]c1cccnc12 | 3.3% | . | 4.1% | 2.7% | 7.1 | 2.4%
Cc1ccc2nc(N/N=C/c3ccccc3C#N)nc(-c3ccccc3)c2c1 | -17.6% | -3.9% | 23.1µM* | ? | -73.2* | 1.1%
Cc1cn(C)c(CC(=O)NCc2ccccc2Cl)c1C(=O)O | -8.6% | 4.4% | 1.7% | 4.5% | . | -7.0%
C[C@@H]1CNC(=O)c2c(C(=O)NCc3ccc(CNC(=O)OC(C)(C)C)cc3)ncn21 | 3.0% | . | 20.6µM* | ? | 1.1 | 0.6%
CC1CCCN(CCCOc2ccc(Cl)cc2Br)C1 (configuration not stated) | -47.9% | 7.1% | ? | ? | -2.7 | ?
COC(=O)[C@@]1(Cc2ccc(OC)cc2)[C@H]2c3cc(C(=O)N(C)C)n(Cc4ccc(C)c(F)c4F)c3C[C@H]2CN1C(=O)c1ccccc1 | . | 17.7% | . | . | . | .
CCOc1ccc(C2c3c(oc4ccc(C)cc4c3=O)C(=O)N2Cc2ccc3c(c2)OCO3)cc1OC (configuration not stated) | -2.5% | -3.2% | 0.8% | 21.3% | . | -14.6%
COc1cc(/C=C/C(=O)OCC(=O)N2CC(C)OC(C)C2)ccc1OCC#N (configuration not stated) | -4.4% | . | -15.9% | -4.0% | -8.7 | -9.5%
CCCCNC(=S)Nc1ccccc1Cc1ccccc1 | -18.0% | -2.4% | ? | ? | -12.7 | -7.5%
CCOc1ccc(CCNC(=O)COC(=O)COc2ccc(C#N)cc2)cc1OCC | 2.7% | 3.2% | 7.7% | 7.8% | 16.4 | 6.9%
CCC1CCCCN1CCCNC(=O)CN1C(=O)CSc2ccc(S(=O)(=O)N3CCC(C)CC3)cc21 (configuration not stated) | -14.8% | 4.8% | 23.1µM*! | ? | -20.4 | ?
C[C@@H]1CN(Cc2ccc3c(c2)CN(C(=O)c2ccc(Oc4ccccc4)o2)CCO3)C[C@H](C)O1 | . | . | 11.6µM* | -14.0%[9.04 µM] | . | .
COc1ccc(CCNc2oc(-c3cccc4ccccc34)nc2P(=O)(OC)OC)cc1OC | -7.7% | 5.6% | 14.6µM* | ? | -15.4 | 11.5%
CCc1cccc(NC(=O)C2CCCN(c3ncnc4c3nc3n4CCCCC3)C2)c1 (configuration not stated) | -27.3% | 0.3% | ? | ? | -54.4* | -21.4%
CCOc1ccc(-n2nc3ccc(NC(=O)c4ccc5c(c4)OCCO5)cc3n2)cc1 | -21.5% | 0.0% | 5.8µM* | 3.26µM* | -5.8 | -30.2%
